Assay outcomes (PubChem BioAssay)
Shown are actives, neighbours in structure and some others; about 19% of the full set was active somewhere.
ELG1 repair inh: ELG1-dependent DNA repair inhibition; HEK293T ELG1-luciferase reporter, luminescence, 16 h; DNA damage induced by 5-fluorouridine; Potency, µM (top dose mostly 46.1 µM), for inactives: at the highest dose activity change, negative = inhibition, actives largely listed as inhibitors; 2.3% of 330,000 active; further: potency means the concentration at half of the fitted maximal effect; nearly all actives have a fitted effect of over 55% in size
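Quantitative HTS, concentration-response format. 2,000 cells/well co-treated with 5-fluorouridine and compound, 16 hr in 5% CO2 at 37 °C; ONE-Glo luminescence read after 30 min.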
DT40 TDP1 CPT: DT40-hTDP1 cell growth loss with CPT; Potency, µM (series often up to 46.2 µM), for the others: top-dose activity change, negative = growth inhibition, actives largely listed as inhibitors; 12% of 420,000 active; chicken DT40 Tdp1-/-;hTDP1 cells + 20 nM CPT, ATP luminescence, 48 h; AID 686979; further: potency means the concentration at half of the fitted maximal effect; nearly all actives have a fitted effect of over 55% in size
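Chicken DT40 Tdp1-/- cells complemented with human TDP1, 400 cells/well, exposed to compounds plus 20 nM camptothecin for at least 48 h at 37 C; viability read as ATP content by CellTiter-Glo luminescence.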
IL-1B inflam inh: inhibitors of inflammasome signaling (IL-1 beta secretion); THP-1 LPS/ATP IL-1B secretion, AlphaLISA, 16 h; stronger effect = lower value; activity change, % at 57.5 µM; 4.7% of 360,000 active; in the data active means activity change below about -50%; inconclusive means mostly about -30% to -49%
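THP-1 cells pretreated 1 hr with compounds (up to 57.5 uM final), then stimulated with LPS (250 ng/mL final) plus ATP (1.25 mM final); secreted IL-1B measured by AlphaLISA after 16 hr, decreased signal indicating inhibition.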
Giardia killer: kills Giardia lamblia. Giardia lamblia trophozoite viability. activity change, % at 7.66 µM, hits read low. 0.15% of 340,000 active; in the data active means activity change below about -80%; inconclusive means between about -30% and that limit;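 further: parasites exposed to compound for two days anaerobically before the ATP read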
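Each well holds 100 Giardia trophozoites and compound. After two days (48 hrs) at 37 deg C in anaerobic conditions, ATP is quantified by luminescence.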
TDP1 cell noCPT: qHTS for Inhibitors of human tyrosyl-DNA phosphodiesterase 1 (TDP1): qHTS in cells in absence of CPT; DT40 Tdp1-/- hTDP1 cells, no CPT, ATP luminescence, 48 h; Potency, µM (titrated, usually from 46.2 µM), inactives show at the highest dose activity change, negative = growth inhibition, usual class: inhibitors; 15% of 420,000 active; AID 686978, 2013; further: potency means the concentration at half of the fitted maximal effect; nearly all actives have a fitted effect of over 55% in size
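Readout: luminescence from CellTiter-Glo after 30 min in the dark at RT. Cells: DT40 Tdp1-/- with stable hTDP1, 400/well. Exposure: compounds alone, ≥48 hr, 37 °C.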
TDP1 block: inhibitors of human tyrosyl-DNA phosphodiesterase TDP1. Q9NUW8. recombinant TDP1, AlphaScreen DNA substrate cleavage. Potency, µM (titrated, usually from 130 µM), inactives show at the top dose activity change, negative = inhibition, most hits filed as inhibitors. 0.28% of 350,000 active; further: potency means the concentration at half of the fitted maximal effect; nearly all actives have a fitted effect of over 40% in size
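Signal: AlphaScreen proximity between streptavidin donor and anti-FITC acceptor beads on intact substrate. Reaction: Tdp1 1 nM, substrate 15 nM final, 5 min RT after 15 min compound preincubation.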
ELG1 FLuc counter: luciferase inhibition in cell-free luciferin readout for ELG1 hits | 3% of 350 active | AID 624247 | shares compounds with ELG1 repair inh | cell-free firefly luciferase luminescence counter-screen, ViewLux | Potency, µM (highest dose often 46.1 µM), for inactives: top-dose activity change, negative = inhibition, usual class: inhibitors; further: potency means the concentration at half of the fitted maximal effect
ELG1-Luc inh: confirmation of human ELG1-dependent DNA repair inhibitors | shares compounds with ELG1 repair inh | HEK293T ELG1-luciferase levels, luminescence; cells co-treated with 5-fluorouridine | Potency, µM (series often up to 46.1 µM), for inactives: at the highest dose activity change, negative = inhibition, hits mostly inhibitors | 68% of 670 active | AID 624248; further: potency means the concentration at half of the fitted maximal effect; nearly all actives have a fitted effect of over 55% in size
ELG1 MMS Luc: confirmation of human ELG1 repair inhibitors, MMS stimulated; shares compounds with ELG1 repair inh; HEK293T luciferase-tagged ELG1 level, MMS stimulated; Potency, µM (doses to about 46.1 µM), for the others: at the top dose activity change, negative = inhibition, most hits filed as inhibitors; 53% of 670 active; further: potency means the concentration at half of the fitted maximal effect; nearly all actives have a fitted effect of over 60% in size
ELG1 5FU viab: confirmation of ELG1 repair inhibitors: viability with 5FU. shares compounds with ELG1 repair inh. cell viability with 5-FU, ELG1-dependent repair. Potency, µM (top dose mostly 46.1 µM), without a hit: at the highest dose activity change, negative = viability loss, most hits filed as cytotoxic. 670 tested, under 10 active;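 further: ELG1-luc HEK293T cells cotreated with 5-fluorouridine at 10 µM final; potency means the concentration at half of the fitted maximal effect; viability measured 16 h after compound addition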
ELG1 MMS cell: confirmation of ELG1 repair inhibitors: viability with MMS. Potency, µM (top dose mostly 46.1 µM), inactives show top-dose activity change, negative = viability loss, usual class: cytotoxic. 33% of 670 active. Cell viability with MMS, ELG1-dependent DNA repair. AID 624251. shares compounds with ELG1 repair inh;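 further: ELG1-luc HEK293T cells co-treated with 10 µM MMS; potency means the concentration at half of the fitted maximal effect; viability read 16 h after compound addition; nearly all actives have a fitted effect of over 60% in size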
ELG1 unstim viab: unstimulated viability counter-screen for ELG1 repair hits; shares compounds with ELG1 repair inh; cell viability counter-screen, unstimulated, luminescence; Potency, µM (doses to about 45.9 µM), for the others: at the top dose activity change, negative = loss of viability, usual class: cytotoxic; 8% of 900 active; AID 624252;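 further: potency means the concentration at half of the fitted maximal effect; compound exposure lasted 16 hours before reading; nearly all actives have a fitted effect of over 55% in size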
FLuc biochem: firefly luciferase inhibition counter-screen; shares compounds with ELG1 repair inh; purified firefly luciferase, luminescence counter-screen; Potency, µM (series often up to 57.5 µM), without a hit: at the top dose activity, negative = inhibition, hits mostly inhibitors; 10% of 350 active; further: potency means the concentration at half of the fitted maximal effect
* marks the source's active call; other numbers are inactive results; ? = inconclusive; . = no result shown; [ ] = another dose, or the depositor's remark. Unless noted, the call rests on the fitted dose curve; in most records, active means well fitted curve in the direction sought with a large enough effect; inconclusive means small, poorly fitted or top-dose-only effect, or another doubt; inactive means no such curve, though single readings can be large; an effect the other way counts as inactive or inconclusive. On the % scale 0 is the no-effect control and ±100 the full control effect.

SMILES | ELG1 repair inh | DT40 TDP1 CPT | IL-1B inflam inh | Giardia killer | TDP1 cell noCPT | TDP1 block | ELG1 unstim viab | others
COc1ccc(CNC(=S)NC2CCCC2)cc1 | 4% | ? | 2 | -1 | ? | 7% | .
Cc1sc2ncnc(N3CCC(C(=O)Nc4ccc(S(N)(=O)=O)cc4)CC3)c2c1C | 4.1µM* | ? | -8 | 0 | 15µM* | 3% | ? | ELG1-Luc inh=7.1µM*;ELG1 MMS Luc=20µM*;ELG1 5FU viab=?;ELG1 MMS cell=8%
O=C(C1CCCC1)N1CCC(CC2CC(c3cccc(Br)c3)=NO2)(C(=O)NCC2CCCCC2)CC1 (stereo not given) | 4.1µM* | 16µM* | 0 | -29 | ? | . | ? | ELG1-Luc inh=16µM*;ELG1 MMS Luc=?;ELG1 5FU viab=2%;ELG1 MMS cell=-19%
CC(C)c1nc2sc3c(=O)n(N)cnc3c2c2c1COC(C)(C)C2 | 7% | 0% | 26 | 12 | ? | 2% | 2% | ELG1 FLuc counter=-2%;ELG1-Luc inh=?;ELG1 MMS Luc=-5%;ELG1 5FU viab=?;ELG1 MMS cell=3%;FLuc biochem=-3%
CCOC(=O)C1CCN(C(=O)c2n[nH]c(=O)c3ccccc23)CC1 | -1% | -10% | -2 | 8 | 0% | 3% | .
Cc1ccc(S(=O)(=O)Nc2ccc(F)cc2)cc1C(=O)N1CCOCC1 | 0% | -4% | 12 | -7 | ? | 0% | .
Cc1ccc(CNc2ncnc3c2nc2n3CCCC2)cc1 | . | ? | . | . | ? | 2% | .
O=C(c1ccccc1Br)N1CCN(c2ccccc2)CC1 | -4% | -17% | -10 | -16 | -12% | 4% | .
O=S(=O)(c1ccc2c(c1)OCCO2)N1CCN(c2ncnc3sccc23)CC1 | 4.6µM* | 5.2µM* | -25 | 13 | 2.3µM* | 0% | ? | ELG1-Luc inh=13µM*;ELG1 MMS Luc=2µM*;ELG1 5FU viab=?;ELG1 MMS cell=1.8µM*
Fc1ccccc1-c1csc(=Nc2cccnc2)n1CC1CCCO1 (stereo not given) | ? | ? | -66* | 7 | ? | -4% | ? | ELG1 FLuc counter=-12%;ELG1-Luc inh=?;ELG1 MMS Luc=22µM*;ELG1 5FU viab=9%;ELG1 MMS cell=16µM*;FLuc biochem=-15%
N=c1c(C(=O)NCc2ccc(F)cc2)cc2c(=O)n3ccccc3nc2n1CCCN1CCOCC1 | 3% | ? | -16 | 4 | ? | -3% | .
C=CCNC(=O)C(=O)NCC1CCCN1S(=O)(=O)c1cccs1 (stereo not given) | 13% | -2% | 1 | 0 | -5% | -7% | .
CCN1CCN(S(=O)(=O)c2cc(OCC(=O)NC3CCCCC3)c(C)cc2Cl)CC1 | ? | 23µM* | ? | 35 | ? | 5% | ? | ELG1-Luc inh=-16%;ELG1 MMS Luc=3.1µM*;ELG1 5FU viab=-11%;ELG1 MMS cell=2.5µM*
COc1cc2cc(C)c(SCC(=O)N3CCOCC3)nc2cc1OC | -29% | -22% | -17 | 9 | -15% | 4% | -10% | ELG1 FLuc counter=68%;FLuc biochem=-8%
Cc1noc(/C=C/c2ccco2)c1S(=O)(=O)N1CCC(C(=O)N(C)Cc2ccccc2)CC1 | 4.6µM* | ? | ? | -7 | -25% | 4% | -11% | ELG1-Luc inh=3.1µM*;ELG1 MMS Luc=29%;ELG1 5FU viab=?;ELG1 MMS cell=-1%
CCN(CC)S(=O)(=O)c1cccc(-n2c(O)c(C=Nc3ccccc3C(=O)O)c3ccccc3c2=O)c1 | 5.8µM* | 4.1µM* | 8 | -15 | 2.1µM* | 0% | 0.44µM* | ELG1-Luc inh=0.35µM*;ELG1 MMS Luc=0.35µM*;ELG1 5FU viab=-27%;ELG1 MMS cell=0.4µM*
Cn1cccc1C(=O)OCC(=O)Nc1sccc1C#N | ? | -21% | 7 | 13 | -9% | -4% | 0%
COc1cc(OC)c2c(-c3ccccc3)cc(=O)oc2c1C(CC(=O)N1CCN(c2ccccc2)CC1)c1ccc2c(c1)OCO2 (stereo not given) | 9% | . | . | . | . | ? | .
CC[N+](CC)(CC)CCOc1cccc(OCC[N+](CC)(CC)CC)c1OCC[N+](CC)(CC)CC | 4% | 16% | 75 | 0 | -10% | 6%[56.1 µM] | .
Cc1cccc(NC(=O)CSc2nc(=O)n(Cc3cccnc3)c3c2CCC3)c1 | . | -29% | . | . | -30% | 5% | .
O=[N+]([O-])c1cccc(S(=O)(=O)NCCNS(=O)(=O)c2cccc([N+](=O)[O-])c2)c1 | . | 3% | . | . | -19% | 5% | .
CCOc1cccc(-c2nnc(SCC(=O)Nc3cc(C)ccc3OC)n2N)c1 | 0.58µM* | -23% | 5 | 0 | ? | 4% | -5% | ELG1 FLuc counter=1%;ELG1-Luc inh=?;ELG1 MMS Luc=-18%;ELG1 5FU viab=9%;ELG1 MMS cell=0%;FLuc biochem=-8%
